From publication PMC7862700, “An all-to-all approach to the identification of sequence-specific readers for epigenetic DNA modifications on cytosine”

Tests used:
Assay in all cases: DAPPL (digital affinity profiling via proximity ligation, sequencing); 10 mM Tris-HCl pH 7.5, 50 mM NaCl, 1 mM DTT, 4% glycerol, room temperature, 30 min; GST-TFs on glutathione beads, 16-mer random dsDNA library, 0.1% formaldehyde crosslink after washing; high values mean tight binding
[1] = target: T1, FLI1 (Homo sapiens, UniProt Q01543 1-452); settings: protein: recombinant; tags: N-terminal GST; dsDNA, one strand shown
T1 sequence: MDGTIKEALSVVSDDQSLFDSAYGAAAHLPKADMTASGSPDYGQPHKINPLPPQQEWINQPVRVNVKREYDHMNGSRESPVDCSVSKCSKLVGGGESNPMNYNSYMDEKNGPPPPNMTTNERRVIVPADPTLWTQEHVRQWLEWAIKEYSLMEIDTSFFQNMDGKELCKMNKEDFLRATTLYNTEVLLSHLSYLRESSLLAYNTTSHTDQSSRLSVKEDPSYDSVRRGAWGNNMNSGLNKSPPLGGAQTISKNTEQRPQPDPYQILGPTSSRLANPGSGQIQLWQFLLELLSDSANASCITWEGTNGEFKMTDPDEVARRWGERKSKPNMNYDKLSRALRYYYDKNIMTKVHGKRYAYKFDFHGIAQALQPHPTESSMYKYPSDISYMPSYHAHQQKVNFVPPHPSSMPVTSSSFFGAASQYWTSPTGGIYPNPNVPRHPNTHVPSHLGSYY
How it was run: (§1)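 GST fusions of human transcription factors were expressed in yeast and captured with glutathione beads. Once given DNA barcodes and pooled alongside a tag-only sample, they were incubated for 30 min at room temperature with 200 nmole of a random double-stranded 16-mer DNA library in Tris/NaCl/DTT/glycerol buffer, then washed, crosslinked (0.1% formaldehyde), proximity-ligated, PCR-amplified and sequenced on an Illumina NextSeq500. The binding signal of each hexamer is its read frequency for a factor divided by its frequency for the tag-only sample.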

[2] = target: T2, ELK1 (Homo sapiens, UniProt P19419 1-428); settings: protein: recombinant; tags: N-terminal GST; dsDNA, one strand shown
T2 sequence: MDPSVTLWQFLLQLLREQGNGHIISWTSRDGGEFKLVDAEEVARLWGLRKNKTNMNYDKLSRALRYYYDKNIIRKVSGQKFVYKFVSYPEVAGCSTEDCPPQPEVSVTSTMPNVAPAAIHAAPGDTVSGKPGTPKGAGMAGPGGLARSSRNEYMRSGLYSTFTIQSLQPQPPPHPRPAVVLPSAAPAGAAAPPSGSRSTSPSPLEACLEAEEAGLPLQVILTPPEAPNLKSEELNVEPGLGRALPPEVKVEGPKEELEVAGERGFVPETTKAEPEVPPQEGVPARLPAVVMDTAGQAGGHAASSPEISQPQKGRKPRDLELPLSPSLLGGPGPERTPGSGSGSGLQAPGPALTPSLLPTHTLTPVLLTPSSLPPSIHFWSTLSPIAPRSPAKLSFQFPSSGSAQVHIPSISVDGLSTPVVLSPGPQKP
How it was run: as §1

[3] = target: T3, GABPA (Homo sapiens, UniProt Q06546 1-454); settings: protein: recombinant; tags: N-terminal GST; dsDNA, one strand shown
T3 sequence: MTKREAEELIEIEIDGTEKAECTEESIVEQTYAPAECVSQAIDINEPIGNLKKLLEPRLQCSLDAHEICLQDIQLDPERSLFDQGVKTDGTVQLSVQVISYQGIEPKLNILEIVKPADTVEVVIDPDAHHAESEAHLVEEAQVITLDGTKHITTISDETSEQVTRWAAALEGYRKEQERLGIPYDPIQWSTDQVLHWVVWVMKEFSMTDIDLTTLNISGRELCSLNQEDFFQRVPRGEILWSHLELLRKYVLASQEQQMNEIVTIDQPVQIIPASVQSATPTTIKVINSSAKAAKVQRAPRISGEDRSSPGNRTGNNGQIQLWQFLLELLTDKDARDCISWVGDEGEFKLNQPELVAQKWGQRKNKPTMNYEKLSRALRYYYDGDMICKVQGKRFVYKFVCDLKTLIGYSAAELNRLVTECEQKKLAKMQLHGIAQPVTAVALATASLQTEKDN
How it was run: as §1

[4] = target: T4, ERG (Homo sapiens, UniProt P11308 1-479); settings: protein: recombinant; tags: N-terminal GST; dsDNA, one strand shown
T4 sequence: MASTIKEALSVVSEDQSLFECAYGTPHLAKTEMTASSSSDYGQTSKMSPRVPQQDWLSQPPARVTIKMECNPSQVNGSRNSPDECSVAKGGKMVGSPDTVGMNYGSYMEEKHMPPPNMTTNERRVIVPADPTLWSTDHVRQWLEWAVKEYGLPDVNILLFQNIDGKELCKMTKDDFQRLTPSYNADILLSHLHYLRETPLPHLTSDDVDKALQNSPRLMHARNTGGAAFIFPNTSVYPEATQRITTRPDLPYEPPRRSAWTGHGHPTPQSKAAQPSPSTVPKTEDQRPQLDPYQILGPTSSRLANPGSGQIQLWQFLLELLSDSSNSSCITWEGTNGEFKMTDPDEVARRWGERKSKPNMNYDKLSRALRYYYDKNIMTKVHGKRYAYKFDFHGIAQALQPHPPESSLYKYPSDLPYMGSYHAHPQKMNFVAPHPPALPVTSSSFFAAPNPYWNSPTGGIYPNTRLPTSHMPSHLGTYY
How it was run: as §1

[5] = target: ELF1 (Homo sapiens, UniProt P32519 1-619); settings: protein: recombinant; tags: N-terminal GST; dsDNA, one strand shown
Sequence of ELF1 (P32519 whole entry): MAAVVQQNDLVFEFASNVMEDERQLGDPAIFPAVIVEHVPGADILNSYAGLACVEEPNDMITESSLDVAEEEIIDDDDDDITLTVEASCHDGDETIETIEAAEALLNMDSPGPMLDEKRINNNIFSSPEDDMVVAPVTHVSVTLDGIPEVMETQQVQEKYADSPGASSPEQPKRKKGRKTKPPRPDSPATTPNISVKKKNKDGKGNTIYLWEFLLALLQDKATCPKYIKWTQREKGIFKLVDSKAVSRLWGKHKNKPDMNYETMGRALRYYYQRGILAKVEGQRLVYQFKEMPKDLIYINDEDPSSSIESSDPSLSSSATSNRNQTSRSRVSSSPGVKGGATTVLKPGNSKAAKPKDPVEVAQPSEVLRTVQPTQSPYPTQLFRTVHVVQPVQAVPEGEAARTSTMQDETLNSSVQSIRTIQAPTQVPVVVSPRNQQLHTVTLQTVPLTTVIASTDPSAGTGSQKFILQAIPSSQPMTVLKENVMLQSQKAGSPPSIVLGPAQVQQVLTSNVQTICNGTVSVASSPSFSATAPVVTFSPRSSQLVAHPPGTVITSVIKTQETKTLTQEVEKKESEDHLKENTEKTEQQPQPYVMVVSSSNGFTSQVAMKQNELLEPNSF
How it was run: as §1

[6] = target: T5, EHF (Homo sapiens, UniProt Q9NZC4 1-300); settings: protein: recombinant; tags: N-terminal GST; dsDNA, one strand shown
T5 sequence: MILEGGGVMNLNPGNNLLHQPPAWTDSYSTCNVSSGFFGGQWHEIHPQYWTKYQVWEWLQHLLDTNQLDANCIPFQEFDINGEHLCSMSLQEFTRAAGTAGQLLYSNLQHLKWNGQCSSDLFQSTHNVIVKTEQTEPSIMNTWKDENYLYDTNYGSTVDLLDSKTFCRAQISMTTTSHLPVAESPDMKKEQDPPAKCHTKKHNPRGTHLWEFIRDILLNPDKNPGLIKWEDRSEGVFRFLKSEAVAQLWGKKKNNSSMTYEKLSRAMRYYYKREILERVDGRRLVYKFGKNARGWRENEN
How it was run: as §1

[7] = target: SPI1 (Homo sapiens, UniProt P17947 1-270); settings: protein: recombinant; tags: N-terminal GST; dsDNA, one strand shown
How it was run: as §1

[8] = target: SPIB (Homo sapiens, UniProt Q01892 1-262); settings: protein: recombinant; tags: N-terminal GST; dsDNA, one strand shown
Sequence of SPIB (Q01892 whole entry): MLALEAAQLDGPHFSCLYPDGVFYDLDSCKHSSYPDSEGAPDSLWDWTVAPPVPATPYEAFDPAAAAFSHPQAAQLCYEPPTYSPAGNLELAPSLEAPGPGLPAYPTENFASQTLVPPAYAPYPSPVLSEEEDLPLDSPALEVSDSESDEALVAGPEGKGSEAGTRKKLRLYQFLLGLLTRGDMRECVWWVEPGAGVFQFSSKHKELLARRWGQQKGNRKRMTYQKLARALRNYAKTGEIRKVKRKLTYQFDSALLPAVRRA
How it was run: as §1

[9] = target: T6, ELK3 (Homo sapiens, UniProt P41970 1-407); settings: protein: recombinant; tags: N-terminal GST; dsDNA, one strand shown
T6 sequence: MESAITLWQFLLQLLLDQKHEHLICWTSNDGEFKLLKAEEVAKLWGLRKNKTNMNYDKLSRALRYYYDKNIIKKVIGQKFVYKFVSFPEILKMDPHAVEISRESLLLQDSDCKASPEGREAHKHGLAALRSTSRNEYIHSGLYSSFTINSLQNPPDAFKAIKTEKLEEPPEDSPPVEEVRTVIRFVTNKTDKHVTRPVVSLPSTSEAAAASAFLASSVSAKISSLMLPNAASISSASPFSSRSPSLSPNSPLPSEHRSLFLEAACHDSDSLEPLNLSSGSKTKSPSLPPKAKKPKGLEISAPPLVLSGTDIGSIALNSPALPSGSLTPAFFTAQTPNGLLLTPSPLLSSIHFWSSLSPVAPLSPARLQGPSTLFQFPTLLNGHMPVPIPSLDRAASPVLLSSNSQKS
How it was run: as §1

[10] = target: T7, FEV (Homo sapiens, UniProt Q99581 1-238); settings: protein: recombinant; tags: N-terminal GST; dsDNA, one strand shown
T7 sequence: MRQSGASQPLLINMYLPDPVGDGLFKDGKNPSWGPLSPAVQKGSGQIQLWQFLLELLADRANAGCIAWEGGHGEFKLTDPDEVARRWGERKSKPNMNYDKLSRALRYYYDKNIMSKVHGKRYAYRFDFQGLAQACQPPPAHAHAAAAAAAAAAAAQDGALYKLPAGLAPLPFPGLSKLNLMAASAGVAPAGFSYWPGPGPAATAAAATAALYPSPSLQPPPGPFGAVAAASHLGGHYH
How it was run: as §1

[11] = target: ETV5 (Homo sapiens, UniProt P41161 1-510); settings: protein: recombinant; tags: N-terminal GST; dsDNA, one strand shown
Sequence of ETV5 (P41161 whole entry): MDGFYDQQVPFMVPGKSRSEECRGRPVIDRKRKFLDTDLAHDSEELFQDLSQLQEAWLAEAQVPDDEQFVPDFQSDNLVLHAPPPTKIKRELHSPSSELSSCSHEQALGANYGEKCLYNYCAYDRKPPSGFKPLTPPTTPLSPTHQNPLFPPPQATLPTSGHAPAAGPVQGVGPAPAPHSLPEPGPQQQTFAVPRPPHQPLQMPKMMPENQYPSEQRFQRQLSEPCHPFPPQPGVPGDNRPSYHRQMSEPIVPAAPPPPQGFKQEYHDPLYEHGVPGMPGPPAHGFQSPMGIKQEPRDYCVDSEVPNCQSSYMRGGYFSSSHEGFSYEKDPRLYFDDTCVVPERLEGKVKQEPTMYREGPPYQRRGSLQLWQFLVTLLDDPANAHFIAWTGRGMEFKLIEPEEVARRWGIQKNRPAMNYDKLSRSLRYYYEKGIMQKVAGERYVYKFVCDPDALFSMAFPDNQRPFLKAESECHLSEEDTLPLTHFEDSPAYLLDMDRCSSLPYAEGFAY
How it was run: as §1

[12] = target: HSF1 (Homo sapiens, UniProt Q00613 1-529); settings: protein: recombinant; tags: N-terminal GST; chain copies: 3; dsDNA, one strand shown
Sequence of HSF1 (Q00613 whole entry): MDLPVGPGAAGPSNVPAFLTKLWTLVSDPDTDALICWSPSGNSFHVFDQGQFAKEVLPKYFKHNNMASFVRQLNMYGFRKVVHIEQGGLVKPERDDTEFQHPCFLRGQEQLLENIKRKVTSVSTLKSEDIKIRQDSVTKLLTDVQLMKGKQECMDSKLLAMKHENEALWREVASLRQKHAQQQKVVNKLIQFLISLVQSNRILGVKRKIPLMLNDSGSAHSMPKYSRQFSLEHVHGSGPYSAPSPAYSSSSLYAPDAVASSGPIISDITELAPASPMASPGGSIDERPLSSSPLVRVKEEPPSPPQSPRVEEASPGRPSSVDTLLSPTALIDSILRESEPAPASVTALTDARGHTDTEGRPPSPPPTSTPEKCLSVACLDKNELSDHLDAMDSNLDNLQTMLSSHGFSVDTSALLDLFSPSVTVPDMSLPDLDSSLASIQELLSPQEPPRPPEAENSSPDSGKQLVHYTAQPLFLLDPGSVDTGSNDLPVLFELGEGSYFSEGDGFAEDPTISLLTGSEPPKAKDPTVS
How it was run: as §1

[13] = target: T8, SPIC (Homo sapiens, UniProt Q8N5J4 1-248); settings: protein: recombinant; tags: N-terminal GST; dsDNA, one strand shown
T8 sequence: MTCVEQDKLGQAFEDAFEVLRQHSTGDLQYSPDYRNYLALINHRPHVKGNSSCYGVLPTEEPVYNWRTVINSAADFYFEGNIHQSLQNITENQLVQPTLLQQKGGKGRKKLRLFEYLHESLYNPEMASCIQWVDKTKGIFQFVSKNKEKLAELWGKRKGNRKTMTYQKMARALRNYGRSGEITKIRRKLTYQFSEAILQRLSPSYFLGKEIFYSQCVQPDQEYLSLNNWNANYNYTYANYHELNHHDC
How it was run: as §1

[14] = target: ELF4 (Homo sapiens, UniProt Q99607 1-663); settings: protein: recombinant; tags: N-terminal GST; dsDNA, one strand shown
Sequence of ELF4 (Q99607 whole entry): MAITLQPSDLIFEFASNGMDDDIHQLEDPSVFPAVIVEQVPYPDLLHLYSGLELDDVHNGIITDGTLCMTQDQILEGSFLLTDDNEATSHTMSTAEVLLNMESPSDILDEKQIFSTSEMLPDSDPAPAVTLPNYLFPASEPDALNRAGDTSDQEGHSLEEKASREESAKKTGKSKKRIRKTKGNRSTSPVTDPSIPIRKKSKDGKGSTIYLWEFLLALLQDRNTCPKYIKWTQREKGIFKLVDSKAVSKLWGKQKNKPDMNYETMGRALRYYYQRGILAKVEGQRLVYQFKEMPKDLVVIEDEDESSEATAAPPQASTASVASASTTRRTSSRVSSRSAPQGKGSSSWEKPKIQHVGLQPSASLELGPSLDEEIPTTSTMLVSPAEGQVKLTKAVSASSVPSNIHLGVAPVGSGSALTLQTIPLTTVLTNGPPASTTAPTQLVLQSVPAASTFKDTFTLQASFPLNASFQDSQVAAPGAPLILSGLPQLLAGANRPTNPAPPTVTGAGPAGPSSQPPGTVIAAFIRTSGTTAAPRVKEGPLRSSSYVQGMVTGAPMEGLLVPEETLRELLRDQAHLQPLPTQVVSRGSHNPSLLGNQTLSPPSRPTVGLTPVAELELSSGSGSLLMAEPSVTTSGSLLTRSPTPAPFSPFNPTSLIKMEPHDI
How it was run: as §1

[15] = target: T9, ELK4 (Homo sapiens, UniProt P28324-2 1-405); settings: protein: recombinant; tags: N-terminal GST; dsDNA, one strand shown
T9 sequence: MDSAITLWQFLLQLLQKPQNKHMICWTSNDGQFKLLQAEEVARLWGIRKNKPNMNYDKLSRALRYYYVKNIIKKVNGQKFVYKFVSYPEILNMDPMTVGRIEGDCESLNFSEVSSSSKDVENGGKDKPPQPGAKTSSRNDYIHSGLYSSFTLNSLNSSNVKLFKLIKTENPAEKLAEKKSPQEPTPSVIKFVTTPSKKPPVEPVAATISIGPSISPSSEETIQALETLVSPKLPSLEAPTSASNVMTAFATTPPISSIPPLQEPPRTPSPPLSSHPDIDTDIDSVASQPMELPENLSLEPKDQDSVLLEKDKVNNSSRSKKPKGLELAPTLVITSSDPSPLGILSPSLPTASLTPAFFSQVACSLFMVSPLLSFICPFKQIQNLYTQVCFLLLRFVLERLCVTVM
How it was run: as §1

[16] = target: T10, ETV2 (Homo sapiens, UniProt O00321 1-342); settings: protein: recombinant; tags: N-terminal GST; dsDNA, one strand shown
T10 sequence: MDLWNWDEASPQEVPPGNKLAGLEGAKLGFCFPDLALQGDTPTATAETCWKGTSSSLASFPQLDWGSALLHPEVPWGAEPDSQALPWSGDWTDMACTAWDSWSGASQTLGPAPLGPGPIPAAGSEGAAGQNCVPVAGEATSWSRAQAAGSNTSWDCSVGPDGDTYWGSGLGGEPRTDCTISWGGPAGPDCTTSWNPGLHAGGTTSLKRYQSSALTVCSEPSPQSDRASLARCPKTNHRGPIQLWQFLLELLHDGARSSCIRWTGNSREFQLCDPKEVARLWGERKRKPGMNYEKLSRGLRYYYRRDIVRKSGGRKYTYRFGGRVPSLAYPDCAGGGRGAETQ
How it was run: as §1

[17] = target: T11, ELF3 (Homo sapiens, UniProt P78545 1-371); settings: protein: recombinant; tags: N-terminal GST; dsDNA, one strand shown
T11 sequence: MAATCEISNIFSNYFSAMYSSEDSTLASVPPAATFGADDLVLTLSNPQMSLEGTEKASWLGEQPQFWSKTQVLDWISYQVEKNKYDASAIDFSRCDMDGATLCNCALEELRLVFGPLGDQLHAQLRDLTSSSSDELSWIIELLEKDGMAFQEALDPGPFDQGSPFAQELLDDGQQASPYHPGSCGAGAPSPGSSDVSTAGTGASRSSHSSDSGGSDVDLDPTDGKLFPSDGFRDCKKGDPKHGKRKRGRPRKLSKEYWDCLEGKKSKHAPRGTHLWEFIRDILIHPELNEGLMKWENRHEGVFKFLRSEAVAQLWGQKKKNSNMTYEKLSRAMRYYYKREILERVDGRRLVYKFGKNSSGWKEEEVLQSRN
How it was run: as §1

[18] = target: CRX (Homo sapiens, UniProt O43186 1-299); settings: protein: recombinant; tags: N-terminal GST; dsDNA, one strand shown
Sequence of CRX (O43186 whole entry): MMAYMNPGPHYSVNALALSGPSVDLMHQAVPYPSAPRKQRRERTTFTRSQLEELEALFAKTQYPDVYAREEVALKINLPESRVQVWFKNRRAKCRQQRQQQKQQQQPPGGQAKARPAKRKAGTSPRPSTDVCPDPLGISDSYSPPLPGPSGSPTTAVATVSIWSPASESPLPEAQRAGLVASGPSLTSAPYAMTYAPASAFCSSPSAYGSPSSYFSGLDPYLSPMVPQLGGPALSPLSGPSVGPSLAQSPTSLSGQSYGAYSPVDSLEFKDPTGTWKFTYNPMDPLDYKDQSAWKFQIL
How it was run: as §1

[19] = target: ETV1 (Homo sapiens, UniProt P50549 1-477); settings: protein: recombinant; tags: N-terminal GST; dsDNA, one strand shown
Sequence of ETV1 (P50549 whole entry): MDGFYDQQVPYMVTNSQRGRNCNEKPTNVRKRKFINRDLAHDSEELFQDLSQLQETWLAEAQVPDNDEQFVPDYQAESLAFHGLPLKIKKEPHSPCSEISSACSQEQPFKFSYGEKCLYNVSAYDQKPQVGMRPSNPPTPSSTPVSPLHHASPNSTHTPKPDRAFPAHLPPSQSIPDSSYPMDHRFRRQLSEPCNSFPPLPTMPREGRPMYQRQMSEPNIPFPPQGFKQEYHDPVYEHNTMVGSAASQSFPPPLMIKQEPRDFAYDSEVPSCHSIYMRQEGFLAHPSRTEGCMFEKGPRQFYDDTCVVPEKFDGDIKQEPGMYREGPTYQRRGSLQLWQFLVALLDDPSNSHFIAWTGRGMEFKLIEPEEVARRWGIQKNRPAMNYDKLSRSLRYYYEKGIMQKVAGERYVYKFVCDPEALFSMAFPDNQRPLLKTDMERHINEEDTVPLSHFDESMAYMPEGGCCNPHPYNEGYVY
How it was run: as §1

## AATAAT
[1]
  binding signal: 1.23 fold enrichment (6-mer frequency, TF over GST control)
[2]
  binding signal: 1.24 fold enrichment (6-mer frequency, TF over GST control)
[3]
  binding signal: 1.31 fold enrichment (6-mer frequency, TF over GST control)
[4]
  binding signal: 1.33 fold enrichment (6-mer frequency, TF over GST control)
[5]
  binding signal: 1.28 fold enrichment (6-mer frequency, TF over GST control)
[6]
  binding signal: 1.36 fold enrichment (6-mer frequency, TF over GST control)
[7]
  binding signal: 1.24 fold enrichment (6-mer frequency, TF over GST control)
[8]
  binding signal: 1.32 fold enrichment (6-mer frequency, TF over GST control)
[9]
  binding signal: 1.39 fold enrichment (6-mer frequency, TF over GST control)
[10]
  binding signal: 1.28 fold enrichment (6-mer frequency, TF over GST control)
[11]
  binding signal: 1.35 fold enrichment (6-mer frequency, TF over GST control)
[12]
  binding signal: 1.93 fold enrichment (6-mer frequency, TF over GST control)
[13]
  binding signal: 1.31 fold enrichment (6-mer frequency, TF over GST control)
[14]
  binding signal: 1.24 fold enrichment (6-mer frequency, TF over GST control)
[15]
  binding signal: 1.22 fold enrichment (6-mer frequency, TF over GST control)
[16]
  binding signal: 1.34 fold enrichment (6-mer frequency, TF over GST control)
[17]
  binding signal: 1.42 fold enrichment (6-mer frequency, TF over GST control)
[18]
  binding signal: 2.41 fold enrichment (6-mer frequency, TF over GST control)
[19]
  binding signal: 1.24 fold enrichment (6-mer frequency, TF over GST control)
